# Reference: publication PMC7862700, “An all-to-all approach to the identification of sequence-specific readers for epigenetic DNA modifications on cytosine”
# Legend:
# Assay in all cases: DAPPL (digital affinity profiling via proximity ligation, sequencing); 10 mM Tris-HCl pH 7.5, 50 mM NaCl, 1 mM DTT, 4% glycerol, room temperature, 30 min; GST-TFs on glutathione beads, 16-mer random dsDNA library, 0.1% formaldehyde crosslink after washing; high values mean tight binding
# FLI1 = molecular target: T1, FLI1 (Homo sapiens, UniProt Q01543 1-452); conditions: protein: recombinant; tags: N-terminal GST; dsDNA, one strand shown
# T1 sequence: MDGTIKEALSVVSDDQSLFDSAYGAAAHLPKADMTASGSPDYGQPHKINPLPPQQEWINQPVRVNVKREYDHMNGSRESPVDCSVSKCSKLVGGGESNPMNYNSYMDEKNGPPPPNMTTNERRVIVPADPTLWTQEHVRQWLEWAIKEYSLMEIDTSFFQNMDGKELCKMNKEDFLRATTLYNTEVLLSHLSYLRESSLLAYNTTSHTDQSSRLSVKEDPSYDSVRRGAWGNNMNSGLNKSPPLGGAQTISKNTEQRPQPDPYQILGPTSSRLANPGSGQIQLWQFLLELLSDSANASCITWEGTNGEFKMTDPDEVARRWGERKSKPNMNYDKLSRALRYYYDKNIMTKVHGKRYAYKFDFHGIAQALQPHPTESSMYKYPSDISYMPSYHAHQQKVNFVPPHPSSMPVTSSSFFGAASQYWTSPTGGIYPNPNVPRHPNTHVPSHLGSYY
# How it was run: (§1)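 Sequencing on an Illumina NextSeq500 followed washing, crosslinking with 0.1% formaldehyde, proximity ligation (BsaI/T4 ligase, 1 h, 37 °C) and PCR amplification of pools that had been incubated for 30 min at room temperature with 200 nmole of a random double-stranded 16-mer DNA library in Tris/NaCl/DTT/glycerol buffer. Each pool held DNA-barcoded human transcription factors, expressed in yeast as GST fusions and captured on glutathione beads, plus a tag-only sample. Binding signal is a hexamer's read frequency for a factor divided by its frequency in the tag-only sample.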
# ELK1 = molecular target: T2, ELK1 (Homo sapiens, UniProt P19419 1-428); conditions: protein: recombinant; tags: N-terminal GST; dsDNA, one strand shown
# T2 sequence: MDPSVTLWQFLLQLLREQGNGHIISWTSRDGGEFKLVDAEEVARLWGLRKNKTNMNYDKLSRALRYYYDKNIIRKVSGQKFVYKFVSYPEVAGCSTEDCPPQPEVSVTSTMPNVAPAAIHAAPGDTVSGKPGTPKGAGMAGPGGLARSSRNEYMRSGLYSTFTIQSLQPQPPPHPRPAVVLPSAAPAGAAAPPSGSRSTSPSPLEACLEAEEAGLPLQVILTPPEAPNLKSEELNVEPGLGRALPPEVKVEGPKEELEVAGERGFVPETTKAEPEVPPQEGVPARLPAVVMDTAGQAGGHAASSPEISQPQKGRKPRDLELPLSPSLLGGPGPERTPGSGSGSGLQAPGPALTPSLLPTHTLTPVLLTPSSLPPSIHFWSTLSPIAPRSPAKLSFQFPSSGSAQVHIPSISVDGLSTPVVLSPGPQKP
# How it was run: as §1
# GABPA = molecular target: T3, GABPA (Homo sapiens, UniProt Q06546 1-454); conditions: protein: recombinant; tags: N-terminal GST; dsDNA, one strand shown
# T3 sequence: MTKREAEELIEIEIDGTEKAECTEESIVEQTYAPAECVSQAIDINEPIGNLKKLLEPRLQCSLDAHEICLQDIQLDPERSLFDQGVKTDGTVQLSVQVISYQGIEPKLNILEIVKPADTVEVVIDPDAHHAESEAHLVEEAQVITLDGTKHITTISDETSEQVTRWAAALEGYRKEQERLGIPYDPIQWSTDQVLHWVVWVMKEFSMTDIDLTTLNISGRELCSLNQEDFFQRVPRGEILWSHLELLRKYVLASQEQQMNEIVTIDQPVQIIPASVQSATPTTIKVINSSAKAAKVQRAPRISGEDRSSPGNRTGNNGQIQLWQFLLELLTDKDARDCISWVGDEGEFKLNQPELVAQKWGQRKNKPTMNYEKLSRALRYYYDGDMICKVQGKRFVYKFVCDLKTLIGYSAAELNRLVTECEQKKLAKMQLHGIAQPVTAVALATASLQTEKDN
# How it was run: as §1
# ERG = molecular target: T4, ERG (Homo sapiens, UniProt P11308 1-479); conditions: protein: recombinant; tags: N-terminal GST; dsDNA, one strand shown
# T4 sequence: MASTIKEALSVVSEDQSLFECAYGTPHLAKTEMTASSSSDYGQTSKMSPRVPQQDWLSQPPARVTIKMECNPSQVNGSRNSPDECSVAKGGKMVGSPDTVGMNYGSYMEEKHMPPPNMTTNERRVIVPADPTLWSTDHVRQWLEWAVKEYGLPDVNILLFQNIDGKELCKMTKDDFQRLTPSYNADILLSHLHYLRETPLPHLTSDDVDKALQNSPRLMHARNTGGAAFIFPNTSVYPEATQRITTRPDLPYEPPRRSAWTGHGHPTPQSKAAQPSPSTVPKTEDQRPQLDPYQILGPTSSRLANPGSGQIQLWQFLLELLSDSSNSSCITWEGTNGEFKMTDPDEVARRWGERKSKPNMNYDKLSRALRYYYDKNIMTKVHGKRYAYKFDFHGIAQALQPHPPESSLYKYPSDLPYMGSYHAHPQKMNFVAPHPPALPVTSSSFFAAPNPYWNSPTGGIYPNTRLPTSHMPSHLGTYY
# How it was run: as §1
# ELF1 = ELF1 (Homo sapiens, UniProt P32519 1-619); conditions: protein: recombinant; tags: N-terminal GST; dsDNA, one strand shown
# Chain of ELF1 (P32519 whole entry): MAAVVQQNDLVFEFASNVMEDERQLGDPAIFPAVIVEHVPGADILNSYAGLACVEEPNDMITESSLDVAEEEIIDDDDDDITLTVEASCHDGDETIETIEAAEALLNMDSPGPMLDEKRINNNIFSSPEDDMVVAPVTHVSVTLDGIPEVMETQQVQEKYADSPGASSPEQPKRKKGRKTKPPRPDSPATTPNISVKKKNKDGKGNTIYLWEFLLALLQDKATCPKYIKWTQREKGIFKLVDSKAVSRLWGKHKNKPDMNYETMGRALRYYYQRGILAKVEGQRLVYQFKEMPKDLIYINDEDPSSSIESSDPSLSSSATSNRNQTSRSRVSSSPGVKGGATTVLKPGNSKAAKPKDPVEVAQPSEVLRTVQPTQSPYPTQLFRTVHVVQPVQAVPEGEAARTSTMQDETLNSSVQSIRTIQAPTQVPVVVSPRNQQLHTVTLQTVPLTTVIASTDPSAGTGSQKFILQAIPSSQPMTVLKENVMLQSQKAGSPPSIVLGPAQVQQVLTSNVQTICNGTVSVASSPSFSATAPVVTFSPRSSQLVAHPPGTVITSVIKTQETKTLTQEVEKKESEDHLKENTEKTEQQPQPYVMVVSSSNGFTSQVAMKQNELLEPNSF
# How it was run: as §1
# EHF = molecular target: T5, EHF (Homo sapiens, UniProt Q9NZC4 1-300); conditions: protein: recombinant; tags: N-terminal GST; dsDNA, one strand shown
# T5 sequence: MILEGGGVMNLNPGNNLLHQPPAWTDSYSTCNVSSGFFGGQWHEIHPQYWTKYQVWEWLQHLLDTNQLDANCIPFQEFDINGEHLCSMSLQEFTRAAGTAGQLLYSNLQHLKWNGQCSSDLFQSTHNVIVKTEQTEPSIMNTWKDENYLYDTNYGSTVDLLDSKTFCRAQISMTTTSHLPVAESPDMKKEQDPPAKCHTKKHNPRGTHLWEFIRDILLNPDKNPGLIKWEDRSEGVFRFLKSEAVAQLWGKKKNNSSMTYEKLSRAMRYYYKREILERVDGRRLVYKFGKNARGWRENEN
# How it was run: as §1
# SPI1 = SPI1 (Homo sapiens, UniProt P17947 1-270); conditions: protein: recombinant; tags: N-terminal GST; dsDNA, one strand shown
# How it was run: as §1
# SPIB = SPIB (Homo sapiens, UniProt Q01892 1-262); conditions: protein: recombinant; tags: N-terminal GST; dsDNA, one strand shown
# Chain of SPIB (Q01892 whole entry): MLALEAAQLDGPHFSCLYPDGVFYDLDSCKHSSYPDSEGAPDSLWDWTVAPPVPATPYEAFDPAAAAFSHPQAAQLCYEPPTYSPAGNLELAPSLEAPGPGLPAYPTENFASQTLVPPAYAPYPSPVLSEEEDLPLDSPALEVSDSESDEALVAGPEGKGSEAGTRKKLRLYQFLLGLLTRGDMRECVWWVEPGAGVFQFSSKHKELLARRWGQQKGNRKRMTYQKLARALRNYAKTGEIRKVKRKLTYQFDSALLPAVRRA
# How it was run: as §1
# ELK3 = molecular target: T6, ELK3 (Homo sapiens, UniProt P41970 1-407); conditions: protein: recombinant; tags: N-terminal GST; dsDNA, one strand shown
# T6 sequence: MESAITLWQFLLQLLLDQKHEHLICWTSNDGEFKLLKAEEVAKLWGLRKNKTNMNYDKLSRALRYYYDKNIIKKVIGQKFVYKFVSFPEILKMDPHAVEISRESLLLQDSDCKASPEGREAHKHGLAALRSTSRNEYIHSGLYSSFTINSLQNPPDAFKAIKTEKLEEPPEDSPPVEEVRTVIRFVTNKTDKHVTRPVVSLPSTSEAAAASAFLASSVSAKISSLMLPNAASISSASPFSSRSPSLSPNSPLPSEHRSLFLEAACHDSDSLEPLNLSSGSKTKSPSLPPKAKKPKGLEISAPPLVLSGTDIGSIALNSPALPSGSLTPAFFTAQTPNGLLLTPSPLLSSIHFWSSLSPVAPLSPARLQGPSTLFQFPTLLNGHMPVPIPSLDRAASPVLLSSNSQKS
# How it was run: as §1
# FEV = molecular target: T7, FEV (Homo sapiens, UniProt Q99581 1-238); conditions: protein: recombinant; tags: N-terminal GST; dsDNA, one strand shown
# T7 sequence: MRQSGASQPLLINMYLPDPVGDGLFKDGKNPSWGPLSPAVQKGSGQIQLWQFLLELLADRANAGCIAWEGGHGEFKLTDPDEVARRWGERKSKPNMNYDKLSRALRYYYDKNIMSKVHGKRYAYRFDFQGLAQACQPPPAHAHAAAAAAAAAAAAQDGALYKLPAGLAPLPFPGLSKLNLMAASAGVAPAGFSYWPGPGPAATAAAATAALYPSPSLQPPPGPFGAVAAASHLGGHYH
# How it was run: as §1
# ETV5 = ETV5 (Homo sapiens, UniProt P41161 1-510); conditions: protein: recombinant; tags: N-terminal GST; dsDNA, one strand shown
# Chain of ETV5 (P41161 whole entry): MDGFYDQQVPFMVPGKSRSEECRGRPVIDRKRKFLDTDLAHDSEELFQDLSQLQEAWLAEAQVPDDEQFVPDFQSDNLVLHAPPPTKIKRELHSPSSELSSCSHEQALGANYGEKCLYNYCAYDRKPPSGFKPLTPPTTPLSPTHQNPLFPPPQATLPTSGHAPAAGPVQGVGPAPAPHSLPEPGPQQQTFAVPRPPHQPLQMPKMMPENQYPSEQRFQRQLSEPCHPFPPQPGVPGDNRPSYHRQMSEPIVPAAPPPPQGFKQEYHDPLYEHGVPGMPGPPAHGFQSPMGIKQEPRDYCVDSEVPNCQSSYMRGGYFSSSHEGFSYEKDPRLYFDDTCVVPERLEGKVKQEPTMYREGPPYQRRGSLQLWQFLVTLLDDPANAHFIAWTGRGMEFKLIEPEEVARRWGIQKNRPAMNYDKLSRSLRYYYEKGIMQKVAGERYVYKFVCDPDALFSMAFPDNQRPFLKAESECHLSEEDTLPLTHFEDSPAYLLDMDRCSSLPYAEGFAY
# How it was run: as §1
# HSF1 = HSF1 (Homo sapiens, UniProt Q00613 1-529); conditions: protein: recombinant; tags: N-terminal GST; chain copies: 3; dsDNA, one strand shown
# Chain of HSF1 (Q00613 whole entry): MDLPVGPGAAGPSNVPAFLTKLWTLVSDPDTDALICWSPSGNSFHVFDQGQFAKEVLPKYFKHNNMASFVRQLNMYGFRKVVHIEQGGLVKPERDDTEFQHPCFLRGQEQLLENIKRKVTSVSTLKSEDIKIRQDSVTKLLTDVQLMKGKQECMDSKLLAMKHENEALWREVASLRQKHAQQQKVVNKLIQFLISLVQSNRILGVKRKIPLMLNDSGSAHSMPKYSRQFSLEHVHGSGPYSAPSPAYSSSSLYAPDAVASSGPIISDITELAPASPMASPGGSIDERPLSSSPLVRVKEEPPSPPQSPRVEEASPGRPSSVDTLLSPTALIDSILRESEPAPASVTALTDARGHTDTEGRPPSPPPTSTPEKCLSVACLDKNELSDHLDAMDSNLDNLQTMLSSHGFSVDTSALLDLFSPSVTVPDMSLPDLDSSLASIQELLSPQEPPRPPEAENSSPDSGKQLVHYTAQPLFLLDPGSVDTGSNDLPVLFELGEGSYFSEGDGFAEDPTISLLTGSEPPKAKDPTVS
# How it was run: as §1
# SPIC = molecular target: T8, SPIC (Homo sapiens, UniProt Q8N5J4 1-248); conditions: protein: recombinant; tags: N-terminal GST; dsDNA, one strand shown
# T8 sequence: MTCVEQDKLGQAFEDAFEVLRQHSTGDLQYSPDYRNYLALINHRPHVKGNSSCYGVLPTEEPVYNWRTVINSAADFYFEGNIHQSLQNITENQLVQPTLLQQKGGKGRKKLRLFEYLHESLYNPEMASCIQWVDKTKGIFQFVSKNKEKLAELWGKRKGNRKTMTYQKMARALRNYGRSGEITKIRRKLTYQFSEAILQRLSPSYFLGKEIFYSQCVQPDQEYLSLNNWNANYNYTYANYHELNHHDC
# How it was run: as §1
# ELF4 = ELF4 (Homo sapiens, UniProt Q99607 1-663); conditions: protein: recombinant; tags: N-terminal GST; dsDNA, one strand shown
# Chain of ELF4 (Q99607 whole entry): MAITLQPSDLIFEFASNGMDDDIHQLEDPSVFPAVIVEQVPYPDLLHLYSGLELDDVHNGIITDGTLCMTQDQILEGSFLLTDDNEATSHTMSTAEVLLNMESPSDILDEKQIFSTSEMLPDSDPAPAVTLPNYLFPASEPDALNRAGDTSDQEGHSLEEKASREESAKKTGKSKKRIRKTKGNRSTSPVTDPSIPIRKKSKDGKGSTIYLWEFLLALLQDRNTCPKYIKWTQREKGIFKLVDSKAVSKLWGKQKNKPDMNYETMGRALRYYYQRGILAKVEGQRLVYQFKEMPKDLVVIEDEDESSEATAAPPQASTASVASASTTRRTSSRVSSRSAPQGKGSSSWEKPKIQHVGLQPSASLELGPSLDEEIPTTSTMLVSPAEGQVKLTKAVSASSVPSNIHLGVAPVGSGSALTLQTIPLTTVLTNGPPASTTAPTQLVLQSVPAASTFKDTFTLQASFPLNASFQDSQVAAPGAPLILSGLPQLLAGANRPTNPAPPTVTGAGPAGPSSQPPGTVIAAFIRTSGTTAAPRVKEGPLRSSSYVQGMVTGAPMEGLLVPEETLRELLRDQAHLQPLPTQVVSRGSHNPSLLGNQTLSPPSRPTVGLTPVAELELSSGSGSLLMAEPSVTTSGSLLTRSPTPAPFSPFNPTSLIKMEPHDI
# How it was run: as §1
# ELK4 = molecular target: T9, ELK4 (Homo sapiens, UniProt P28324-2 1-405); conditions: protein: recombinant; tags: N-terminal GST; dsDNA, one strand shown
# T9 sequence: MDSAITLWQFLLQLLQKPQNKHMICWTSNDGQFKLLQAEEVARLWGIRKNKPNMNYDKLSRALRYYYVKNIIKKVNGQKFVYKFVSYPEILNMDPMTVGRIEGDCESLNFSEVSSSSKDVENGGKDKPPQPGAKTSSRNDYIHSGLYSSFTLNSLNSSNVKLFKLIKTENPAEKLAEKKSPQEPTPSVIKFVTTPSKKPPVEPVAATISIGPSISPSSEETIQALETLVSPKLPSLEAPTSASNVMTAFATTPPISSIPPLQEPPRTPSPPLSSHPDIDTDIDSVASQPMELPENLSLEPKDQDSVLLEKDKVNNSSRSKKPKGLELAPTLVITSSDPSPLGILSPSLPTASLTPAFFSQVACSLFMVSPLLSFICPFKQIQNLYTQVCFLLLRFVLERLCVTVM
# How it was run: as §1
# ETV2 = molecular target: T10, ETV2 (Homo sapiens, UniProt O00321 1-342); conditions: protein: recombinant; tags: N-terminal GST; dsDNA, one strand shown
# T10 sequence: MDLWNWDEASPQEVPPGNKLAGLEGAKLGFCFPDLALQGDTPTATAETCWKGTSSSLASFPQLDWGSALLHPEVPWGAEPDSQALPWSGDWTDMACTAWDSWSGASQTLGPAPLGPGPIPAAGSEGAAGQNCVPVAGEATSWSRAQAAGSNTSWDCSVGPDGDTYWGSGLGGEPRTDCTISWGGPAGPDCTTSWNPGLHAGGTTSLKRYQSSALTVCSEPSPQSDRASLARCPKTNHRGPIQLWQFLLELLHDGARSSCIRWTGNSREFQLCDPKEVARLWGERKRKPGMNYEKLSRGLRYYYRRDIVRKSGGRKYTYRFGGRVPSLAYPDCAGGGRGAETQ
# How it was run: as §1
# ELF3 = molecular target: T11, ELF3 (Homo sapiens, UniProt P78545 1-371); conditions: protein: recombinant; tags: N-terminal GST; dsDNA, one strand shown
# T11 sequence: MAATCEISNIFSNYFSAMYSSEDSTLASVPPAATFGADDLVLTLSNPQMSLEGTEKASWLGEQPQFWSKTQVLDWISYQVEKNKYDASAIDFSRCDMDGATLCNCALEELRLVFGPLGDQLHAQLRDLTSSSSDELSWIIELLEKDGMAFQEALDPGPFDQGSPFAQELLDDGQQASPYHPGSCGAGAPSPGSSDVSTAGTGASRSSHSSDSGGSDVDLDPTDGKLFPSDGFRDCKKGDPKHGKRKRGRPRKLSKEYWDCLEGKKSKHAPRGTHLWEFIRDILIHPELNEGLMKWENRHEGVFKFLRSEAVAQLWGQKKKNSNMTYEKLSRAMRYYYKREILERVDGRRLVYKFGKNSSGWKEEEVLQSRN
# How it was run: as §1
# CRX = CRX (Homo sapiens, UniProt O43186 1-299); conditions: protein: recombinant; tags: N-terminal GST; dsDNA, one strand shown
# Chain of CRX (O43186 whole entry): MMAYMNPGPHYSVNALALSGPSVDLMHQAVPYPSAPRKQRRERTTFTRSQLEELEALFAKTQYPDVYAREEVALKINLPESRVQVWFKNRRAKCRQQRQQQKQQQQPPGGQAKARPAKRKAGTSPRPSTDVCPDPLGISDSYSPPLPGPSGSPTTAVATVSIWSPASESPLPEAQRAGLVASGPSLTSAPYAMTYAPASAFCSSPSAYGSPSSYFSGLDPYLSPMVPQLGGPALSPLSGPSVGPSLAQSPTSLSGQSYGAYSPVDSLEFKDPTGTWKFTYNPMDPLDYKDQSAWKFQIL
# How it was run: as §1
# ETV1 = ETV1 (Homo sapiens, UniProt P50549 1-477); conditions: protein: recombinant; tags: N-terminal GST; dsDNA, one strand shown
# Chain of ETV1 (P50549 whole entry): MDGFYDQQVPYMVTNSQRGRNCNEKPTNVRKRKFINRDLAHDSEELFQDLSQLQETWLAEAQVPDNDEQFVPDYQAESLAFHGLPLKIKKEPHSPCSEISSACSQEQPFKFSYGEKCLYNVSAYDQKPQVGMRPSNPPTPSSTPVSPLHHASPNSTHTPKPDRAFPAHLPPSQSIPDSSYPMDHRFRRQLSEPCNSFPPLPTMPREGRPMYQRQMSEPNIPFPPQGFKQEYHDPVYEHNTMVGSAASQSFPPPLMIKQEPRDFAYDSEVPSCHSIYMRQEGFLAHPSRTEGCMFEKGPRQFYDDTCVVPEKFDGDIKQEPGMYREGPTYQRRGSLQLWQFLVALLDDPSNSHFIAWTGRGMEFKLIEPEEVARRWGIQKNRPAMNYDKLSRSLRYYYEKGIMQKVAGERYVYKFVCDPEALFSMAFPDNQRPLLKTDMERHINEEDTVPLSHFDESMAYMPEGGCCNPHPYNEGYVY
# How it was run: as §1
sequence,measurement,setting,value
AGCTTC,binding signal,FLI1,"1.64 fold enrichment (6-mer frequency, TF over GST control)"
same,binding signal,ELK1,"1.86 fold enrichment (6-mer frequency, TF over GST control)"
same,binding signal,GABPA,"1.71 fold enrichment (6-mer frequency, TF over GST control)"
same,binding signal,ERG,"1.83 fold enrichment (6-mer frequency, TF over GST control)"
same,binding signal,ELF1,"1.66 fold enrichment (6-mer frequency, TF over GST control)"
same,binding signal,EHF,"1.83 fold enrichment (6-mer frequency, TF over GST control)"
same,binding signal,SPI1,"1.74 fold enrichment (6-mer frequency, TF over GST control)"
same,binding signal,SPIB,"1.78 fold enrichment (6-mer frequency, TF over GST control)"
same,binding signal,ELK3,"2.06 fold enrichment (6-mer frequency, TF over GST control)"
same,binding signal,FEV,"1.84 fold enrichment (6-mer frequency, TF over GST control)"
same,binding signal,ETV5,"1.85 fold enrichment (6-mer frequency, TF over GST control)"
same,binding signal,HSF1,"1.93 fold enrichment (6-mer frequency, TF over GST control)"
same,binding signal,SPIC,"1.75 fold enrichment (6-mer frequency, TF over GST control)"
same,binding signal,ELF4,"1.67 fold enrichment (6-mer frequency, TF over GST control)"
same,binding signal,ELK4,"1.64 fold enrichment (6-mer frequency, TF over GST control)"
same,binding signal,ETV2,"1.74 fold enrichment (6-mer frequency, TF over GST control)"
same,binding signal,ELF3,"1.58 fold enrichment (6-mer frequency, TF over GST control)"
same,binding signal,CRX,"1.62 fold enrichment (6-mer frequency, TF over GST control)"
same,binding signal,ETV1,"1.62 fold enrichment (6-mer frequency, TF over GST control)"
